Assay results reported in PubChem BioAssay (NCI).
Compounds without any hit were thinned out: in the full panel of roughly 83,000, 20% have a hit.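 In brief: 96-well plates, 48 h treatment, single concentration, percent growth endpoint.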 Active and inactive are the calls of the source. The calls were made as follows: active = growth percent below 10; inactive = the rest.

Key:
Test in all cases: NCI-60 one-dose screen, 48 h (100 = growth as untreated, 0 = no growth, -100 = all killed)
Conditions in all cases: 10 µM
NCI-H23 lung = system: NCI-H23 lung
NCI-H226 lung = system: NCI-H226 lung
HOP-62 NSCLC = system: HOP-62 NSCLC
NCI-H460 lung = system: NCI-H460 lung
HOP-92 NSCLC = system: HOP-92 NSCLC
NCI-H522 lung = system: NCI-H522 lung
A549/ATCC NSCLC = system: A549/ATCC NSCLC
786-0 renal = system: 786-0 renal
COLO 205 colon = system: COLO 205 colon
NCI-H322M lung = system: NCI-H322M lung

Measured: growth

C=CCOC(=O)C(=O)OCC=C
inactive: NCI-H23 lung 110% | NCI-H226 lung 99.7% | HOP-62 NSCLC 92.7% | NCI-H460 lung 112% | HOP-92 NSCLC 90% | NCI-H522 lung 96.6% | A549/ATCC NSCLC 109% | 786-0 renal 106% | COLO 205 colon 111%

O=S(=O)(O)c1cc(O)c2c(N=Cc3ccccc3O)c(S(=O)(=O)O)ccc2c1
inactive: NCI-H23 lung 101% | NCI-H226 lung 101% | NCI-H322M lung 93.7% | NCI-H460 lung 105% | NCI-H522 lung 91.4% | A549/ATCC NSCLC 111% | 786-0 renal 99.8% | COLO 205 colon 119%

Cc1cc(=O)n(-c2ccc(F)cc2)[nH]1
inactive: NCI-H23 lung 103% | NCI-H226 lung 98.3% | NCI-H322M lung 95.6% | NCI-H460 lung 106% | NCI-H522 lung 97.6% | A549/ATCC NSCLC 102% | 786-0 renal 105% | COLO 205 colon 107%

COc1cc([C@@H]2c3cc4c(cc3[C@H](O)[C@H]3COC(=O)[C@H]23)OCO4)cc(OC)c1OC
inactive: NCI-H23 lung 13.1% | HOP-92 NSCLC 11.3% | A549/ATCC NSCLC 14.2% | 786-0 renal 12.4%
active: NCI-H226 lung -9.84% | NCI-H460 lung 9.21% | COLO 205 colon -57.8%

CCOC(=O)c1cc2cccc(OC)c2oc1=O
inactive: NCI-H23 lung 110% | NCI-H226 lung 106% | NCI-H322M lung 107% | NCI-H460 lung 110% | NCI-H522 lung 83.5% | 786-0 renal 95.5% | COLO 205 colon 123%

CC(=O)OC(C(=O)O)c1ccccc1 (stereo not drawn)
inactive: NCI-H23 lung 111% | NCI-H226 lung 110% | HOP-62 NSCLC 112% | HOP-92 NSCLC 80.4% | NCI-H522 lung 107% | A549/ATCC NSCLC 106% | 786-0 renal 109% | COLO 205 colon 118%

N#Cc1ccc(OC(=O)Nc2ccc(Cl)c(Cl)c2)cc1
inactive: NCI-H23 lung 39.6% | NCI-H226 lung 63.7% | NCI-H322M lung 89.4% | NCI-H460 lung 99.8% | NCI-H522 lung 24.5% | A549/ATCC NSCLC 47.2% | 786-0 renal 89.5% | COLO 205 colon 96.3%

Cc1cc(Cc2cc(C)c(N)cc2N)c(N)cc1N
inactive: NCI-H23 lung 86.6% | NCI-H226 lung 81.7% | HOP-62 NSCLC 88.1% | NCI-H460 lung 101% | HOP-92 NSCLC 91.4% | NCI-H522 lung 89.4% | A549/ATCC NSCLC 85.2% | 786-0 renal 104% | COLO 205 colon 92.8%

Cc1ccccc1N=C(c1ccccc1)C1C(=O)c2ccccc2C1=O
inactive: NCI-H23 lung 87.6% | NCI-H226 lung 90.4% | HOP-62 NSCLC 98.8% | NCI-H460 lung 101% | HOP-92 NSCLC 72.7% | NCI-H522 lung 59% | 786-0 renal 88.6% | COLO 205 colon 103%

CN(C)c1nc2c([nH]1)c(=O)n(C)c(=O)n2C
inactive: NCI-H23 lung 99.8% | NCI-H226 lung 81.2% | NCI-H322M lung 105% | NCI-H460 lung 103% | NCI-H522 lung 73.1% | A549/ATCC NSCLC 92.2% | 786-0 renal 105%

O=C(O)CCCc1ccccc1
inactive: NCI-H23 lung 103% | NCI-H226 lung 108% | NCI-H460 lung 115% | HOP-92 NSCLC 105% | A549/ATCC NSCLC 102% | 786-0 renal 97.4% | COLO 205 colon 110%

C#CCSc1nnnn1-c1ccc(Br)c(C)c1
inactive: NCI-H23 lung 89.7% | NCI-H322M lung 107% | HOP-62 NSCLC 102% | NCI-H460 lung 97% | HOP-92 NSCLC 69.9% | NCI-H522 lung 71.1% | A549/ATCC NSCLC 92.8% | 786-0 renal 89.1% | COLO 205 colon 135%

COc1cc2c3cc1Oc1c(OC)c(OC)cc4c1C(Cc1ccc(O)c(c1)Oc1ccc(cc1)CC3N(C)CC2)N(C)CC4 (stereo not drawn)
active: HOP-62 NSCLC 4.33% | NCI-H460 lung 2.92% | HOP-92 NSCLC -17.1% | NCI-H522 lung -34.4% | A549/ATCC NSCLC -33% | COLO 205 colon -97.3%
inactive: NCI-H23 lung 10.8% | NCI-H322M lung 44.6% | 786-0 renal 32.3%

O=P(O)(O)OCC(O)CO (stereo not drawn)
inactive: NCI-H23 lung 107% | NCI-H322M lung 107% | HOP-62 NSCLC 104% | NCI-H460 lung 109% | HOP-92 NSCLC 96.1% | NCI-H522 lung 109% | A549/ATCC NSCLC 97.3% | 786-0 renal 101% | COLO 205 colon 110%

COc1cccc(/C=N/NC(=S)NC2CC3CCC2C3)c1O (stereo not drawn)
inactive: NCI-H23 lung 71% | NCI-H322M lung 62.2% | HOP-62 NSCLC 39.6% | HOP-92 NSCLC 55.5% | NCI-H522 lung 64.7% | A549/ATCC NSCLC 43.9% | 786-0 renal 86.3% | COLO 205 colon 105%
active: NCI-H460 lung 3.68%

O=[N+]([O-])c1cccc(N=Nc2ccc(O)cc2O)c1
inactive: NCI-H23 lung 74.3% | NCI-H322M lung 95.9% | HOP-62 NSCLC 103% | NCI-H460 lung 91.6% | HOP-92 NSCLC 47.4% | A549/ATCC NSCLC 93.6% | 786-0 renal 74% | COLO 205 colon 92.2%
active: NCI-H522 lung -11.1%

CCNc1nc2c(cnn2C)c(=O)[nH]1
inactive: NCI-H23 lung 99.7% | NCI-H322M lung 95.5% | HOP-62 NSCLC 101% | NCI-H460 lung 108% | HOP-92 NSCLC 99.8% | NCI-H522 lung 98.4% | A549/ATCC NSCLC 109% | 786-0 renal 101% | COLO 205 colon 96.5%

CCCCCCCCCCC1CO1 (stereo not drawn)
inactive: NCI-H23 lung 106% | NCI-H322M lung 109% | HOP-62 NSCLC 95.1% | NCI-H460 lung 105% | HOP-92 NSCLC 89.7% | NCI-H522 lung 102% | A549/ATCC NSCLC 99.5% | 786-0 renal 101% | COLO 205 colon 105%

COc1ccc(C2(O)CCCCC2)cc1
inactive: NCI-H23 lung 97.9% | NCI-H322M lung 105% | HOP-62 NSCLC 102% | NCI-H460 lung 105% | HOP-92 NSCLC 73.2% | NCI-H522 lung 99.7% | A549/ATCC NSCLC 101% | 786-0 renal 98.5% | COLO 205 colon 112%

CCOC(=O)/C(=C/c1ccc(OC)cc1)N(CC)CC
inactive: NCI-H23 lung 96.3% | NCI-H322M lung 105% | HOP-62 NSCLC 103% | NCI-H460 lung 103% | HOP-92 NSCLC 81.4% | NCI-H522 lung 94.1% | A549/ATCC NSCLC 101% | 786-0 renal 103% | COLO 205 colon 115%

COC(=O)c1ccc(C(C)C)cc1
inactive: NCI-H23 lung 100% | NCI-H322M lung 95.8% | HOP-62 NSCLC 87.8% | NCI-H460 lung 114% | HOP-92 NSCLC 82.7% | NCI-H522 lung 79.3% | A549/ATCC NSCLC 90.5% | 786-0 renal 100% | COLO 205 colon 98%

CC(=Nc1ccccc1)C1=C(O)C(Cc2cccc(F)c2)NC1=O (stereo not drawn)
inactive: NCI-H23 lung 17.1% | NCI-H322M lung 31.8% | HOP-62 NSCLC 28.9% | HOP-92 NSCLC 41.2% | A549/ATCC NSCLC 14.3% | 786-0 renal 15.3%
active: NCI-H460 lung 6.19% | NCI-H522 lung -34.5% | COLO 205 colon -55.5%

CCCCNC(=O)C(=O)NCCCC
inactive: NCI-H23 lung 105% | NCI-H322M lung 104% | HOP-62 NSCLC 108% | NCI-H460 lung 115% | HOP-92 NSCLC 104% | NCI-H522 lung 112% | A549/ATCC NSCLC 111% | 786-0 renal 101% | COLO 205 colon 117%

O=C(O)COCC(=O)O
inactive: NCI-H23 lung 105% | NCI-H322M lung 97.6% | HOP-62 NSCLC 103% | NCI-H460 lung 107% | HOP-92 NSCLC 72.4% | NCI-H522 lung 94.3% | A549/ATCC NSCLC 91.6% | 786-0 renal 110% | COLO 205 colon 108%
